Assay results from PubChem BioAssay (NCATS).
Inconclusive results are not listed. Where a call stands in place of a potency, no number is given. Calls of active or inactive are those of the source. Calls come from the whole dose curve; as a rule, active = well fitted curve in the direction sought with a large enough effect; inconclusive = small, poorly fitted or top-dose-only effect, or another doubt; inactive = no such curve, though single readings can be large; an effect the other way counts as inactive or inconclusive.

Experiments:
[1] = molecular target: Aldehyde dehydrogenase, mitochondrial (Homo sapiens) (UniProt P05091); assay: qHTS for Inhibitors of the Aldehyde Dehydrogenase Family (ALDH2) Primary screen (AID 2061308); details: ALDH2 enzyme inhibition qHTS, 1536-well; series mostly up to 56 µM; note: nearly all actives have a fitted effect of over 55% in size
[2] = molecular target: Retinaldehyde dehydrogenase 3 (Homo sapiens) (UniProt P47895); assay: qHTS for Inhibitors of the Aldehyde Dehydrogenase Family (ALDH1A3) Primary screen (AID 2061315); details: ALDH inhibition qHTS; series mostly up to 56 µM

SMILES	Potency [1]	Potency [2]
Cc1cnc(-c2ccccc2C(C)C)nc1NCc1ccc(C(N)=O)cc1	inactive	inactive
N#Cc1nc(Nc2ccc(C(F)(F)F)cc2)nc(NC2CCCC2)n1	inactive	inactive
COCCN1C(=O)c2ccccc2NC1c1ccc(OC)c(COc2c(C)cc(NC(C)=O)cc2C)c1 (stereo unspecified)	inactive	inactive
